Screen size: about 310,000 compounds; about 14,000 (4.5%) showed an effect of 50% or more. Effects have a minus sign here. The sample as a whole holds a higher share of strong results than the screen did.
What follows are compounds tested against human ether-à-go-go-related gene (hERG) potassium channel (human, UniProt Q12809) (assay: primary screen, population patch clamp on CHO cells stably expressing hERG; higher = less effect of the substance).
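Also: peak tail current of the secondary pulse compared with the same well before compound.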

Sequence of human ether-à-go-go-related gene (hERG) potassium channel (Q12809 whole entry, looked up): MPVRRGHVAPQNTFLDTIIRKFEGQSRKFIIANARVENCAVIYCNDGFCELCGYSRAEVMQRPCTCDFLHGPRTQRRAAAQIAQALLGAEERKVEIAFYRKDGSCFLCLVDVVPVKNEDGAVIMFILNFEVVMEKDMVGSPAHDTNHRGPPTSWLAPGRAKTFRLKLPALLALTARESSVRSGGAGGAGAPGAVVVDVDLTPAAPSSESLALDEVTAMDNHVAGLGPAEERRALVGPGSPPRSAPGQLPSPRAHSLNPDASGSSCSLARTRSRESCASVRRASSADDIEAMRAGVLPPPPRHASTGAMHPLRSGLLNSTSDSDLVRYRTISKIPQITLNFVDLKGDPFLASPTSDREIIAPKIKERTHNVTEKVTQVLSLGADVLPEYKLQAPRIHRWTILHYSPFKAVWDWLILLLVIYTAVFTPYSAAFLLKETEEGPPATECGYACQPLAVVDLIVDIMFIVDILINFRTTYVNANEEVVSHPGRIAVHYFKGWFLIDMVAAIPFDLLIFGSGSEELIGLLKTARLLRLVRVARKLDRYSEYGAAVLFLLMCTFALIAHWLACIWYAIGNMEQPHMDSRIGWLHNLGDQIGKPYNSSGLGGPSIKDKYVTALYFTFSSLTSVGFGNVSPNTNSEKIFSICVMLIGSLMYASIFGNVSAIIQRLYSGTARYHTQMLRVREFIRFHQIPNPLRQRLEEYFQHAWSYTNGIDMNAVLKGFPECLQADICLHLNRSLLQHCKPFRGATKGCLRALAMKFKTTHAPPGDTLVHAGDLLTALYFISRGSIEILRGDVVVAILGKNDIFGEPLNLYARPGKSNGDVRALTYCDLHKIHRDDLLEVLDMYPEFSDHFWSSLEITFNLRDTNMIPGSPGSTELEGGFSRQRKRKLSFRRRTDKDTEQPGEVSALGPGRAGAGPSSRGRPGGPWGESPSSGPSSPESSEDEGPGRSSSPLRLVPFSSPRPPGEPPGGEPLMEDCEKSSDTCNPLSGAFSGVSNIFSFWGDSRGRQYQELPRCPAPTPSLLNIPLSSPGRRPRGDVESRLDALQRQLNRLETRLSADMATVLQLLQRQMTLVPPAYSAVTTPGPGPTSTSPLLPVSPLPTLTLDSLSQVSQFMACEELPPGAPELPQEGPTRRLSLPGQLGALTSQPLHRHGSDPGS

SMILES	hERG current change (%, negative = inhibition) at 10uM [%]
COC(=O)CP(=O)(c1ccccc1)c1ccccc1	15.2
C=CCNCCCCOc1c(Cl)cc(C)cc1Br.O=C(O)C(=O)O	-31.7
CCOc1ccc(C2=Nn3c(nnc3-c3ccccc3OC)SC2)cc1	-63.4
O=C(CCC(=O)N1CCSc2ccccc21)NCc1ccc(Cl)cc1	-33.8
O=C(c1ccc(OC2CCN(Cc3ccccc3O)CC2)cc1)N1CCCCC1	3.29
COc1ccc(N2CCN(Cc3cc(=O)oc4cc(-c5ccccc5)c(O)cc34)CC2)cc1	-0.18
COc1ccc(-c2nc3n(c(=O)c2C#N)CCCS3)cc1	-4.57
O=C1CC(c2ccccc2)CC(O)=C1C=NCCN1CCN(Cc2ccccc2)CC1 (stereo not drawn)	-63.1
CC(C)(C)OC(=O)N1CCC(NC(=O)c2nc[nH]c2C(=O)NC2CCN(C(=O)OC(C)(C)C)CC2)CC1	-31.5
CC(=O)c1ccccc1OCCCCN1CCCCC1.O=C(O)C(=O)O	-59.5
O=C1CN(C(=O)c2cccc([N+](=O)[O-])c2)CC(=O)N1	13.4
CCOCCCNc1nc(-c2ccccc2)nc2ccccc12.Cl	-27.5
CCc1ccc2nc(SCC(=O)Nc3nnc(C)s3)c(C)cc2c1	16
CCN1CCCC1CNC(=O)c1ccc(Sc2ccccc2Cl)c([N+](=O)[O-])c1 (stereo not drawn)	-64.1
O=C1NC(=S)N(c2ccc(Cl)cc2)C(=O)/C1=C/N1CCN(C(=O)c2ccco2)CC1	7.25
NC(N)=NC(=O)c1nc(Cl)c(N)nc1N	-3.88
CCN(CC)c1ccc(C(=S)NCc2ccccc2)cc1	13
Cc1cc(N2CCN(C(=O)c3ccco3)CC2)nc(-c2ccccc2)n1	-65.4
Cc1cc(N2CCN(C)CC2)nc2ccc(NC(=S)N3CCOCC3)cc12	-15.4
O=S(=O)(c1ccccc1)c1nc(-c2ccco2)oc1NCc1cccnc1	-20.1
Cc1cc(Br)ccc1NC(=O)CNC(=O)c1ccc(-n2cncn2)c([N+](=O)[O-])c1	-59.9
CCOC(=O)C(=CNNc1cccc(Cl)c1)C(=O)OCC	15.5
S=c1[nH]c2ccccc2n2c(=S)[nH]nc12	5.26

SMILES	hERG current change (%, negative = inhibition) at 10uM [%]
COc1ccccc1OCc1ccc(C(=O)c2ccccc2)cc1	17.1
O=C(Cc1ccc(Br)cc1)OCC(=O)c1ccc2c(c1)OCCO2	13.1
CC(C)(C)[C@@H]1C=C(C(=O)N2CCN(Cc3ccc4c(c3)OCO4)CC2)O[C@H](OCc2ccc(CO)cc2)C1	-35
Cc1c(C(=O)NCCSCc2ccco2)cccc1[N+](=O)[O-]	-5.94
COc1cccc(N(CC(=O)N/N=C(\C)c2cccs2)S(C)(=O)=O)c1	6.58
CCOc1ccc(C(=O)Nc2cc(S(=O)(=O)Nc3ccccc3Cl)ccc2N2CCOCC2)cc1	6.95
COCCCNCCOCCOc1ccccc1-c1ccccc1.O=C(O)C(=O)O	-29.4
COc1ccccc1NC(=O)C(=O)NCC(c1ccco1)N1CCc2ccccc21 (stereo not drawn)	-1.64
COC(=O)c1ccc(N2CCCCC2)c(NC(=O)c2ccco2)c1	-45.8
CCOc1ccccc1-c1nnc(CS(=O)(=O)c2ccccc2)o1	-52.5
O=C(Nc1ccc(OCC(=O)N2CCOCC2)cc1)Nc1cccc(Cl)c1	-7.18
O=C(CSc1nc2c(sc3ccccc32)c(=O)n1CCCN1CCCC1)NCc1ccco1	-73
O=C1Nc2cc(C(=O)NCCCN3CCCC3)ccc2S/C1=C\c1ccccc1	-51.4
O=C(c1cc(-c2ccncc2)nc2ccc(Br)cc12)N1CCN(c2ccccn2)CC1	-37.2
CCN(CC)C(=O)c1cn(-c2cccc(OC)c2)c(=O)c2ccccc12	9.66
CN(Cc1cc2ccccc2[nH]c1=O)C(=O)COc1ccccc1	-8.32
COc1ccc(NC(=O)CC2C(=O)N(c3cccc(OC)c3)C(=O)N2C2CCCCC2)cc1 (stereo not drawn)	13.4
CCN1CCN(C(=O)Cc2ccccc2OC)CC1	13.3
Cc1ccc(NC(=O)CN2CCN(C(=O)c3ccco3)CC2)cc1	-3.01
[Cl-].c1ccc(COc2ccc(-c3sc(Nc4ccccc4)n[n+]3-c3ccccc3)cc2)cc1	-43.9
O=C(CSc1nc(=O)n(CCN2CCOCC2)c2c1CCCC2)Nc1ccc([N+](=O)[O-])cc1	-67.6
O=C(N/C(=C/c1cccc([N+](=O)[O-])c1)C(=O)N1CCOCC1)c1ccc(Br)cc1	-46.6

Source: publication PMC4336329 (PLoS ONE, 2015)
